Columns and labels:
Settings in all cases: concentration: 1 μM,replicates: in singlicate; n = 1
[1] = tested on: STK36
[2] = tested on: STK39
[3] = tested on: SYK
[4] = tested on: SgK110
[5] = tested on: T1, TAK1
T1 construct: gene MAP3K7

[6] = tested on: TAOK1
[7] = tested on: TAOK2
[8] = tested on: TAOK3
[9] = tested on: TBK1
[10] = tested on: TEC
[11] = tested on: TESK1
[12] = tested on: TGFBR1
[13] = tested on: TGFBR2
[14] = tested on: TIE1
[15] = tested on: T2, TIE2
T2 construct: gene TEK

[16] = tested on: TLK1
[17] = tested on: TLK2
[18] = tested on: TNIK
[19] = tested on: TNK1
[20] = tested on: TNK2
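Note: KINOMEscan kinase panel screen.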

SMILES	%Inh [1] [%]	%Inh [2] [%]	%Inh [3] [%]	%Inh [4] [%]	%Inh [5] [%]	%Inh [6] [%]	%Inh [7] [%]	%Inh [8] [%]	%Inh [9] [%]	%Inh [10] [%]	%Inh [11] [%]	%Inh [12] [%]	%Inh [13] [%]	%Inh [14] [%]	%Inh [15] [%]	%Inh [16] [%]	%Inh [17] [%]	%Inh [18] [%]	%Inh [19] [%]	%Inh [20] [%]
Cl.Cl.NC[C@H](CC1CCCCC1)NC(=O)c1cc(Br)c(-c2ccnc3[nH]ccc23)s1 [GSK1581427]	0	6	19	82	0	42	0	4	1	0	0	0	0	56	0	57	0	0	6	0
C=CC(=O)Nc1cc2c(Nc3ccc(F)c(Cl)c3)ncnc2cc1OCCCN1CCOCC1 [GW781483]		22	6	0	20	0	0	0	0	39	0	22	40		31	0	0	0	28	0
Cc1occc1-c1nc(N)c(OC[C@@H](N)Cc2c[nH]c3ccccc23)cc1-c1cc2c(C)n[nH]c2cn1 [GSK1660450]	67	4	0	0	97.2	99.6	89	99.6	6	0	10	0	0	28	2	0	0	95.7	27	10
Cc1cc2cn[nH]c2cc1-c1cccc2c(N)c(C(N)=O)nnc12	0	47	20	0	69	83	37	39	47	94.9	9	12	80	2	31	25	12	0	36	94.2
CC(C)Nc1cc(-c2ccc3c(N)n[nH]c3c2)nc(N)n1 [GSK2221681]	0	3	3	0	2	4	0	0	35	0	0		0	3	0	9	0	0	0	12
CCN(CC)CCCCNc1ncc2cc(-c3c(Cl)cccc3Cl)c(NC(=O)NC(C)(C)C)nc2n1	77	0	11	25	57	99.2	99.5	99.5	0	0	48	80	61	74	94.6	15	0	41	25	69
Cc1ccc(-n2nc(C(C)(C)C)cc2NC(=O)Nc2ccc(OCCN3CCOCC3)c3ccccc23)cc1 [GW839464]	0	0	9	22	76	0	1	0	31	34	28	0	13			3	5	92	22	31
Nc1nc(Nc2ccccc2)cc(-c2ccc3c(N)n[nH]c3c2)n1 [GSK2225749]	24	0	0	0	36	32	2	23	28	0	0		0	35	3	0	2	46	0	0
CC(C)N1C(=O)Cc2cc(Nc3ncc(C(F)(F)F)c(NCc4cccc(S(C)(=O)=O)c4)n3)ccc21	0	33	87	0	70	0	0	0	86	10	0	0	0	42	0	23	0	20	50	13
CN(C)CC(O)COc1ccc(Nc2nccc(-c3cnn4nc(N5CCOCC5)ccc34)n2)cc1 (centres unmarked) [GW767488]	56	79	4	0	63	59	34	37	58	7	10	8	78	41	27	51	50	1	0	0
CNC(=O)c1ccccc1Sc1ccc2c(/C=C/c3ccccn3)n[nH]c2c1	24	0	5	0	15	0	0	0	36	0	15	11	0		53	0	0	49	64	0
NC(=O)c1cc(-c2ccccc2)cc2c(C3CCNCC3)c[nH]c12 [GSK301362]	3	15	34	0	0	95.8	28	90	12	24	18	0	0	8	19	0	0	36	10	25
Cc1n[nH]c2ccc(-c3cc(OC[C@@H](N)Cc4ccccc4)cnc3-c3ccoc3)cc12.O=C(O)C(F)(F)F.O=C(O)C(F)(F)F [GSK507358]	0	0	0	0	97.9	92.4	5	74	18	0	19	0	0	0	0	0	0	96.5	0	10
CCN(CC)CCOc1ccc(Nc2ncc3cc(-c4c(Cl)cccc4Cl)c(=O)n(C)c3n2)cc1 [SB-601273]	99.5	60	89	84	65	99.1	99.4	99.9	42	89	97.6	99.5	98	94	98.8	5	2	96.8	100	100
Cc1cc(C(=O)Nc2ccc(Oc3ccc4nc(NC(=O)C5CC5)cn4n3)cc2)nn1-c1ccccc1	0	7	22	0	0	0	1	0	57	37	16	30	21	82	38	0	0	12	53	0
Cl.Cl.NC[C@H](Cc1ccc(C(F)(F)F)cc1)NC(=O)c1cc(Br)c(-c2ccnc3[nH]ccc23)s1 [GSK1487252]	0	7	10	75	11	2	0	0	4	8	24	0	0	35	0	8	4	0	0	19
O=C(NCCCN1CCOC1=O)c1cnc(NCc2cc(Cl)ccc2Cl)nc1NC1CCCC1	10	0	15	0	0	0	10	0	24	18	23	10	26	0	0	10	2	17	0	17
C[C@@H]1CCN(C(=O)CC#N)C[C@@H]1N(C)c1ncnc2[nH]ccc12	0	0		50		0	0	0	10	39	1	0	0	18	4	0	0	0	75	0
Cl.Cl.Nc1nc(-c2ccc3c(N)n[nH]c3c2)cc(N2CCCC(NC(=O)c3ccccc3)C2)n1 (centres unmarked) [GSK2286775]	0	0	0	0	0	0	0	0	76	6	98.1	13	0	0	0	18	16	0	8	14
